PubChem BioAssay (NCI)
About 79,000 compounds went through this panel and 15% of them were active in at least one assay; those are over-represented in the sample as a whole. Active and inactive are the calls of the source. Cut-off read from the data, not from the text of the source: active = growth inhibition above about 70%; inactive = the rest.

How the values were obtained:
[1] = NCI Yeast Anticancer Drug Screen. Data for the rad50 strain (AID 155);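 note: 0% = growth of vehicle-only cultures of the same strain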; settings: S. cerevisiae rad50 strain growth inhibition, stronger effect = higher value
Outline: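 Cells are treated with compound, grown, and their growth is then scored against vehicle-only cultures of the same repair-deficient yeast strain.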

[2] = NCI Yeast Anticancer Drug Screen. Data for the mec2-1 strain (AID 157); settings: S. cerevisiae mec2-1 strain, stronger effect = higher value
Outline: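 Using mec2-1 yeast: add compound, measure growth, express inhibition versus vehicle-treated cultures.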

[3] = NCI Yeast Anticancer Drug Screen. Data for the sgs1 mgt1 strain (AID 161);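 note: 0% = growth of cultures given vehicle only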; settings: S. cerevisiae sgs1 mgt1 strain, stronger effect = higher value
Outline: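 Compounds are added to genetically altered yeast, and growth is compared with cultures given vehicle alone to give percent inhibition.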

[4] = NCI Yeast Anticancer Drug Screen. Data for the cln2 rad14 strain (AID 165);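 note: 0% = growth equal to vehicle treated cultures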; settings: S. cerevisiae cln2 rad14 strain, stronger effect = higher value
Outline: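 Yeast strain cln2 rad14, bearing defects in cell cycle control and DNA repair, serves as the test system; values reflect growth inhibition compared with vehicle.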

[5] = NCI Yeast Anticancer Drug Screen. Data for the bub3 strain (AID 167); settings: S. cerevisiae bub3 mutant strain, stronger effect = higher value
Outline: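 Part of a panel of yeast mutants defective in DNA damage repair or cell cycle regulation. Each strain is grown with compound, and inhibition is calculated relative to solvent-treated cultures.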

[6] = NCI Yeast Anticancer Drug Screen. Data for the mlh1 rad18 strain (AID 175); settings: S. cerevisiae mlh1 rad18 strain growth inhibition, stronger effect = higher value
Outline: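 Steps: expose repair-defective yeast to compound; measure growth; express inhibition against vehicle-treated controls.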

[7] = at 5.0 µM (retest, dose inferred, filed as 0.5)
[8] = at 50.0 µM (retest, dose inferred, filed as 5.0)

Measured: growth inhibition

OC1C2COc3nc4ccccc4n3C(O2)C1O (configuration not stated)
inactive: [1]; [7] -153% | [1]; [8] -165% | [1]; at 50.0 µM -7.3% | [2]; [7] -54% | [2]; [8] -57% | [2]; at 50.0 µM 5.4% | [3]; [7] -58% | [3]; [8] -70% | [3]; at 50.0 µM -10.4% | [4]; [7] -60% | [4]; [8] -56% | [4]; at 50.0 µM 33.6% | [5]; [7] -69% | [5]; [8] -84% | [5]; at 50.0 µM -14.9% | [6]; [7] -117% | [6]; [8] -118% | [6]; at 50.0 µM -7.05%

O=C(OCC1OC(c2nn[nH]n2)C(OC(=O)c2ccccc2)C1OC(=O)c1ccccc1)c1ccccc1 (configuration not stated)
inactive: [1]; [7] 17% | [1]; [8] 61% | [1]; at 50.0 µM 19% | [2]; [7] 4% | [2]; [8] 56% | [2]; at 50.0 µM 30.4% | [3]; [7] 19% | [3]; at 50.0 µM 43.8% | [4]; [7] 25% | [4]; at 50.0 µM 45.9% | [5]; [7] 17% | [5]; at 50.0 µM 66% | [6]; [7] 36% | [6]; [8] 66% | [6]; at 50.0 µM -33.6%
active: [3]; [8] 80% | [4]; [8] 70% | [5]; [8] 80%

Cc1ccc(C)c(NC(=O)CC2SC(=Nc3ccccc3Cl)NC2=O)c1 (configuration not stated)
inactive: [1]; [7] 23% | [1]; [8] 65% | [2]; [7] 24% | [2]; [8] 60% | [2]; at 50.0 µM 58.9% | [3]; [7] 25% | [3]; at 50.0 µM 65.3% | [4]; [7] 23% | [4]; [8] 55% | [5]; [7] 33% | [6]; [7] 31% | [6]; at 50.0 µM 64.5%
active: [1]; at 50.0 µM 79% | [3]; [8] 91% | [4]; at 50.0 µM 78% | [5]; [8] 85% | [5]; at 50.0 µM 75.9% | [6]; [8] 82%

O=[N+]([O-])/C(C(Cl)=C(Cl)Cl)=C(/Sc1ccccc1)N1CCOCC1
active: [1]; [8] 99% | [1]; at 50.0 µM 88.2% | [2]; [8] 99% | [2]; at 50.0 µM 91.8% | [3]; [8] 99% | [3]; at 50.0 µM 85.8% | [4]; [8] 99% | [4]; at 50.0 µM 89.2% | [5]; [8] 99% | [5]; at 50.0 µM 89.5% | [6]; [8] 98% | [6]; at 50.0 µM 83.2%
inactive: [1]; [7] 5% | [2]; [7] 2% | [3]; [7] -4% | [4]; [7] -7% | [5]; [7] -20% | [6]; [7] 15%

Brc1ccc(C2SCc3nc4ccccc4n32)cc1 (configuration not stated)
active: [1]; [8] 89% | [1]; at 50.0 µM 74.5% | [3]; at 50.0 µM 96.1% | [5]; [8] 88% | [5]; at 50.0 µM 92.3% | [6]; at 50.0 µM 78.7%
inactive: [1]; [7] 2% | [2]; [7] 7% | [2]; [8] 51% | [2]; at 50.0 µM 24.8% | [3]; [7] 12% | [3]; [8] 57% | [4]; [7] -10% | [4]; [8] 37% | [4]; at 50.0 µM 56.6% | [5]; [7] -2% | [6]; [7] -2% | [6]; [8] 54%

COC(=O)c1ccccc1C#Cc1ccccc1C(=O)OC
active: [3]; at 50.0 µM 89% | [5]; at 50.0 µM 83.5%
inactive: [1]; [7] -1% | [1]; [8] -1% | [1]; at 50.0 µM 66.8% | [2]; [7] -2% | [2]; [8] 2% | [2]; at 50.0 µM 54.3% | [3]; [7] -2% | [3]; [8] 1% | [4]; [7] -2% | [4]; [8] -7% | [4]; at 50.0 µM 12.9% | [5]; [7] 3% | [5]; [8] 4% | [6]; [7] -3% | [6]; [8] -5% | [6]; at 50.0 µM 50%

O=[N+]([O-])/C(C(Cl)=C(Cl)Cl)=C(/Nc1ccccc1)Sc1ccccc1
active: [1]; [8] 99% | [2]; [8] 99% | [2]; at 50.0 µM 70.2% | [3]; [8] 99% | [4]; [8] 99% | [5]; [8] 99% | [6]; [7] 78% | [6]; [8] 99% | [6]; at 50.0 µM 84.8%
inactive: [1]; [7] 62% | [1]; at 50.0 µM 17.1% | [2]; [7] 41% | [3]; [7] 64% | [3]; at 50.0 µM 66.5% | [4]; [7] 49% | [4]; at 50.0 µM 23.8% | [5]; [7] 51% | [5]; at 50.0 µM 64.2%

CC1=C(C(=O)Nc2ccccc2C)C(c2ccc(Cl)c(Cl)c2)C(C(=O)Nc2ccccc2C)=C(C)N1
inactive: [1]; [7] 5% | [1]; [8] 5% | [2]; [7] 2% | [2]; [8] 2% | [3]; [7] -5% | [3]; [8] -5% | [4]; [7] 8% | [4]; [8] 8% | [5]; [7] -19% | [5]; [8] -19% | [6]; [7] 8% | [6]; [8] 8%
active: [1]; at 50.0 µM 84% | [2]; at 50.0 µM 76.3% | [3]; at 50.0 µM 79.4% | [4]; at 50.0 µM 78.5% | [5]; at 50.0 µM 82% | [6]; at 50.0 µM 77.1%

O=C1Nc2ccccc2NC(=O)C(=C(c2ccccc2)c2ccccc2)C1=C(c1ccccc1)c1ccccc1
inactive: [1]; at 50.0 µM 46.9% | [3]; at 50.0 µM 53.1% | [6]; at 50.0 µM 43.9%
active: [1]; [7] 95% | [1]; [8] 96% | [2]; [7] 94% | [2]; [8] 97% | [2]; at 50.0 µM 97.8% | [3]; [7] 96% | [3]; [8] 98% | [4]; [7] 92% | [4]; [8] 96% | [4]; at 50.0 µM 97.5% | [5]; [7] 95% | [5]; [8] 97% | [5]; at 50.0 µM 98% | [6]; [7] 96% | [6]; [8] 96%
